Inconclusive results are not listed. The source made the active and inactive calls.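 The calls were made as follows: active = NMR saturation transfer binding signal to menin that a known MLL-derived binding peptide displaces; inconclusive = NMR binding signal present but the peptide does not displace it; inactive = no NMR binding signal.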
target: Menin (Homo sapiens) (UniProt O00255); assay: Confirmation of Inhibitors Targeting the Menin-MLL Interaction in MLL Related Leukemias: Binding Confirmation with NMR Saturation Transfer Difference; settings: recombinant menin
Sequence (O00255 whole entry, looked up, the tested form may be a part): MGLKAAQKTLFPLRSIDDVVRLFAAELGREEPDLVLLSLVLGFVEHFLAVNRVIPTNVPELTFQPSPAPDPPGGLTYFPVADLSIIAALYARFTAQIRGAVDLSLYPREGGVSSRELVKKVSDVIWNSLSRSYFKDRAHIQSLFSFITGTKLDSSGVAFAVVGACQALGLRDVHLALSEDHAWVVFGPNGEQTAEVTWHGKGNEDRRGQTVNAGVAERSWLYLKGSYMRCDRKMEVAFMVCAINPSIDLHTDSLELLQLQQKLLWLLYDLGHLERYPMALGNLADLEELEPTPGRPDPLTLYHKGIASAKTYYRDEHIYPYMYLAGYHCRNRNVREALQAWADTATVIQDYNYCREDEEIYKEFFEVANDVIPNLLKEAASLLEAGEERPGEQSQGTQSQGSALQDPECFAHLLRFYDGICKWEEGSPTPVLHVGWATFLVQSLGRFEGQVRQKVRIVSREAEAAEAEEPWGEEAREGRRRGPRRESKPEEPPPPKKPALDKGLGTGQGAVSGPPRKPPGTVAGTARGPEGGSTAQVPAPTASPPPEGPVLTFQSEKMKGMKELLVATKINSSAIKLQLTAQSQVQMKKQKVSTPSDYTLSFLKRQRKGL
Description: qHTS Assay for Inhibitors Targeting the Menin-MLL Interaction in MLL Related Leukemias NIH Chemical Genomics Center [NCGC] NIH Molecular Libraries Probe Centers Network [MLPCN] MLPCN Grant: MH084875-01A1 Assay Submitter (PI): Jolanta Grembecka, Tomasz Cierpicki, University of Virginia Translocations of the MLL (Mixed Lineage Leukemia) gene are frequently found in human leukemias affecting both children and adults. Fusion of MLL to one of more than 60 genes results in generation of oncogenic proteins upregulating Hox genes, which are vital to blood cell development. Patients harboring fusion of the MLL gene suffer from aggressive leukemias and respond poorly to available therapies. All of the oncogenic fusion proteins have a preserved N-terminal fragment of MLL that has been identified to interact with menin. It has been recently discovered that association with menin is critical to the leukemogenic activity of the MLL fusion oncoproteins. Selective targeting of the menin-MLL interaction could provide an attractive therapeutic approach to develop novel drugs for MLL-related leukemias. Small molecules blocking the menin-MLL interaction should reverse the oncogenic potential of MLL fusion proteins. We have developed and optimized a fluorescence polarization-based assay for the identification of Menin-MLL inhibitors. The assay was run employing two different MLL-derived peptides. The present assay uses a 12 amino acid peptide labeled with fluorescein at its N-terminus. This peptide consists of the menin high affinity binding motif from MLL and is potently bound by menin. Another peptide with a mutated sequence, labeled with Texas Red, was used in parallel as a less stringent screen for inhibitors. The present assay uses an orthogonal technique to identify those compounds specifically interacting with the target protein.
NMR samples for the saturation transfer difference (STD) experiments contained 2.5uM menin solution in 50 mM phosphate buffer, 50 mM NaCl, 1mM DTT, pH= 7.5, with 5% of D2O, final volume 150 uL. The compounds were added as stock solutions in DMSO to final 100 uM concentration and 5% DMSO. All NMR experiments were recorded using 600 MHz Bruker Avance III spectrometer at 25C. Samples for the competition STD experiments contained additional MBM1 peptide at final concentration of 25 uM and the measurements were carried out is the same way as described above for STD experiments.

outcome, inactive:
CCOc1ccc2c(c1)C(NC(C)=O)C(=O)N2CCN1CCOCC1 (stereo unspecified) inactive; false
CC(=O)NC1C(=O)N(CCN2CCOCC2)c2ccc(Cl)cc21 (stereo unspecified) inactive; false
CC(=O)NC1C(=O)N(CCN2CCOCC2)c2ccc(C)cc21 (stereo unspecified) inactive; false
CCc1ccc2c(c1)C(NC(C)=O)C(=O)N2CCN1CCOCC1 (stereo unspecified) inactive; false
CCN(CC)Cc1cc2[nH]c3c4ccc(Cl)cc4ncc3c2cc1OC inactive; false
O=C(CS)Nc1ccc2ccccc2c1 inactive; false
C[C@H](NC(=O)c1cc2c(cn1)[nH]c1ccccc12)C(=O)O inactive; false
CN(C)c1ccc(C2CC(=O)C=C(Nc3ccccc3N)C2)cc1 (stereo unspecified) inactive; false

outcome, active:
CCOc1cc(CNCCc2ccc(S(N)(=O)=O)cc2)ccc1OCc1ccccc1 active; true
CCOC(=O)c1cnc2ccc(OCC)cc2c1N1CCN(C)CC1 active; true
COc1ccccc1C(=O)Nc1ccnn1C1CCN(CC2CC=CCC2)CC1 (stereo unspecified) active; true
Cc1sc2ncnc(NC3CCN(Cc4ccccc4)CC3)c2c1C active; true
N#Cc1ccc(OCC(O)CN2CCN(C(c3ccccc3)c3ccccc3)CC2)cc1 (stereo unspecified) active; true
CCCC(c1nnnn1Cc1cccs1)N1CCN(C2CCCC2)CC1 (stereo unspecified) active; true
CCC(c1nnnn1Cc1ccc(F)cc1)N1CCN(C2CCCCC2)CC1 (stereo unspecified) active; true
O=C(C[N+]12CC[N+](CC(=O)c3ccc(F)cc3)(CC1)CC2)c1ccc(F)cc1 active; true
